From PubChem BioAssay AID743187 (National Center for Advancing Translational Sciences (NCATS), 2013)
Some of the results follow. Results filed as inconclusive are left out. Values without a mark were called inactive. Activity calls are given as the source filed them. Calls come from the whole dose curve; as a rule, active = well fitted inhibition curve with a large enough effect; inconclusive = small, poorly fitted or top-dose-only effect; inactive = no such curve, though single readings can be large or run the other way.

These compounds were tested against Peroxisomal multifunctional enzyme type 2 (Homo sapiens) (UniProt P51659) (assay: Extended Characterization of HPGD Inhibitors: Counterscreen Against HSD17b4). Conditions: purified HSD17B4, estradiol/NAD+, NADH fluorescence; series mostly up to 57.1 µM; activity change, negative = inhibition: at the top concentration.
Text: The central role of HPGD is to inactivate prostaglandins such as prostaglandin E2 (PGE2) or prostaglandin D2 (PGD2). These prostaglandins are involved in a number of processes, including inflammation, differentiation, and cellular signaling, which makes HPGD an important target for pharmacological intervention. The […] enzyme 17b-hydroxysteroid dehydrogenase […] (HSD17b4 catalyzes the NAD+-dependent oxidation of a variety of substrates including acyl-CoAs, androgens and neurosteroids, as well as bile acids. HSD17b4 activity was screened by utilizing an electron donor (estradiol) and NAD+ as an electron acceptor/cofactor. An increase in the fluorescence intensity due to conversion of NAD+ to NADH was used to measure the enzyme activity.. NIH Chemical Genomics Center [NCGC] NIH Molecular Libraries Probe Centers Network [MLPCN] MLPCN Grant: MH084681 Assay Submitter (PI): Structural Genomics Consortium
3 uL of enzyme (final concentration 100 nM) or buffer were dispensed into a 1,536-well solid-bottom black plate (Greiner Bio One, Monroe, NC) followed by pin-tool transfer (23 nL) of compound (final concentration range 324 pM to 57.2 uM) and control (CID-24867619, final concentration range 5.23 nM to 11.4 uM). Samples were incubated (RT, protected from light) for 15 minutes followed by a 1 uL substrate addition of NAD+ and Estradiol (final concentrations of 1 mM and 50 uM, respectively, in 15% DMSO). Plates were centrifuged at 1,000 rpm for 15 seconds, then read immediately on a ViewLux High-throughput CCD imager (Perkin-Elmer) equipped with standard UV fluorescence optics (340 nm excitation, 450 nm emission), incubated for 1 hour (RT, protected from light) followed by a second read. Data were normalized ([…]) against no-enzyme (positive) and enzyme-containing (neutral) wells.

Sequence of Peroxisomal multifunctional enzyme type 2 (Homo sapiens) (P51659 whole entry, looked up): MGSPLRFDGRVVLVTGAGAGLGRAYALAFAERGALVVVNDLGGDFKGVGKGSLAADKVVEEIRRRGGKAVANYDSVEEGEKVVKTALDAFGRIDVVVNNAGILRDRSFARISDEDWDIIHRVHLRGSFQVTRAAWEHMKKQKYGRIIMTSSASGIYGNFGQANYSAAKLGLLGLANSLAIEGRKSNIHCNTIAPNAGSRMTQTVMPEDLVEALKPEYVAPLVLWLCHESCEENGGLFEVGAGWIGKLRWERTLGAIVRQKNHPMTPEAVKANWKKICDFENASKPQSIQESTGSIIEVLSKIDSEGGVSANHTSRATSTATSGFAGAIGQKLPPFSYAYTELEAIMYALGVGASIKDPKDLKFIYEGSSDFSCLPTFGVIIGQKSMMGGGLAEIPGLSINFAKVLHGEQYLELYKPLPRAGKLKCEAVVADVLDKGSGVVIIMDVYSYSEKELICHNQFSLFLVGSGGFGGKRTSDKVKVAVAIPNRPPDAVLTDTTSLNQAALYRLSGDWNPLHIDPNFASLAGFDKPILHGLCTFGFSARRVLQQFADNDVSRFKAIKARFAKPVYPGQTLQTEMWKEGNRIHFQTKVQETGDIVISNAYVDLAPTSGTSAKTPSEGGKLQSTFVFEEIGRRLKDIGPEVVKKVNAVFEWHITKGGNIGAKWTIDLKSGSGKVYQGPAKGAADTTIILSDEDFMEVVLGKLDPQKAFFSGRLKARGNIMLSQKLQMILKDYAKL

| Compound | activity change, negative = inhibition [%] | Potency |
| --- | --- | --- |
| Cc1cc(-c2nnc3n2CCCCC3)c(C)n1-c1cccc(Cl)c1 | -8.23 |  |
| COc1ccnc(NC(=S)N2CCN(c3ncc(C(F)(F)F)cc3Cl)CC2)c1 | -22.7 |  |
| COc1cccc(NC(=S)N2CCN(c3ccc(Cl)cc3Cl)CC2)n1 | -23.8 |  |
| Cc1cc(C)nc(NC(=S)N2CCN(c3ccc(Cl)cc3C(F)(F)F)CC2)c1 |  | 24.1 µM (active) |
| COc1cccc(NC(=S)N2CCN(c3ccccc3C(F)(F)F)CC2)n1 | -11.1 |  |
| FC(F)(F)c1cccc(N2CCN(C(=S)Nc3ccncc3)CC2)c1 | -27.4 |  |
| Cc1cc(C)nc(NC(=S)N2CCN(c3cccc(C#N)c3)CC2)c1 | -28.4 |  |
| Cc1cc(C)nc(NC(=S)N2CCN(c3ccc4nonc4c3)CC2)c1 | 0.76 |  |
